{"source": "the supplement of paper PMC8728848", "binders": {"B1": {"name": "Neuropilin-2 (Homo sapiens), O60462 (protein)", "chain": "MDMFPLTWVFLALYFSRHQVRGQPDPPCGGRLNSKDAGYITSPGYPQDYPSHQNCEWIVYAPEPNQKIVLNFNPHFEIEKHDCKYDFIEIRDGDSESADLLGKHCGNIAPPTIISSGSMLYIKFTSDYARQGAGFSLRYEIFKTGSEDCSKNFTSPNGTIESPGFPEKYPHNLDCTFTILAKPKMEIILQFLIFDLEHDPLQVGEGDCKYDWLDIWDGIPHVGPLIGKYCGTKTPSELRSSTGILSLTFHTDMAVAKDGFSARYYLVHQEPLENFQCNVPLGMESGRIANEQISASSTYSDGRWTPQQSRLHGDDNGWTPNLDSNKEYLQVDLRFLTMLTAIATQGAISRETQNGYYVKSYKLEVSTNGEDWMVYRHGKNHKVFQANNDATEVVLNKLHAPLLTRFVRIRPQTWHSGIALRLELFGCRVTDAPCSNMLGMLSGLIADSQISASSTQEYLWSPSAARLVSSRSGWFPRIPQAQPGEEWLQVDLGTPKTVKGVIIQGARGGDSITAVEARAFVRKFKVSYSLNGKDWEYIQDPRTQQPKLFEGNMHYDTPDIRRFDPIPAQYVRVYPERWSPAGIGMRLEVLGCDWTDSKPTVETLGPTVKSEETTTPYPTEEEATECGENCSFEDDKDLQLPSGFNCNFDFLEEPCGWMYDHAKWLRTTWASSSSPNDRTFPDDRNFLRLQSDSQREGQYARLISPPVHLPRSPVCMEFQYQATGGRGVALQVVREASQESKLLWVIREDQGGEWKHGRIILPSYDMEYQIVFEGVIGKGRSGEIAIDDIRISTDVPLENCMEPISAFAGENFKVDIPEIHEREGYEDEIDDEYEVDWSNSSSATSGSGAPSTDKEKSWLYTLDPILITIIAMSSLGVLLGATCAGLLLYCTCSYSGLSSRSCTTLENYNFELYDGLKHKVKMNHQKCCSEA"}}, "test_in_all_cases": "glycan array binding signal (z-score within array); higher = stronger binding", "details_in_all_cases": "glycan notation: IUPAC condensed, linker removed", "key": {"[1]": {"target": "Fuc(a1-2)Gal(b1-3)GalNAc(b1-3)Gal", "outline": "(§1)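 Negative Z-scores can be read as non-binding. The Z-score is calculated within each array and then averaged across arrays of one protein sequence at different concentrations or buffers and across linkers. Arrays, 3228 in all, were curated from the Consortium for Functional Glycomics database and kept only where the protein sequence was available.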"}, "[2]": {"target": "Fuc(a1-2)Gal(b1-4)GlcNAc(b1-2)Man(a1-3)[Fuc(a1-2)Gal(b1-4)GlcNAc(b1-2)Man(a1-6)]Man(b1-4)GlcNAc(b1-4)GlcNAc", "outline": "as §1"}, "[3]": {"target": "Fuc(a1-2)Gal(b1-4)[Fuc(a1-3)]GlcNAc", "outline": "as §1"}, "[4]": {"target": "Fuc(a1-2)[GalNAc(a1-3)]Gal(b1-3)GlcNAc(b1-2)Man(a1-3)[Fuc(a1-2)[GalNAc(a1-3)]Gal(b1-3)GlcNAc(b1-2)Man(a1-6)]Man(b1-4)GlcNAc(b1-4)GlcNAc", "outline": "as §1"}, "[5]": {"target": "Fuc(a1-2)[GalNAc(a1-3)]Gal(b1-4)Glc", "outline": "as §1"}, "[6]": {"target": "Fuc(a1-3)[Gal(b1-4)]Glc6S", "outline": "as §1"}, "[7]": {"target": "Fuc(a1-3)[Gal(b1-4)]GlcNAc(b1-4)Gal(b1-4)[Fuc(a1-3)]GlcNAc(b1-4)Gal(b1-4)[Fuc(a1-3)]GlcNAc", "outline": "as §1"}, "[8]": {"target": "Fuc(a1-3)[Gal3S(b1-4)]Glc6S", "outline": "as §1"}, "[9]": {"target": "Fuc(a1-3)[Gal3S(b1-4)]GlcNAc", "outline": "as §1"}, "[10]": {"target": "Gal(b1-3)GalNAc(a1-3)[Fuc(a1-2)]Gal(b1-4)Glc", "outline": "as §1"}, "[11]": {"target": "Gal(b1-3)[Fuc(a1-4)]GlcNAc", "outline": "as §1"}, "[12]": {"target": "Gal(b1-3)[Fuc(a1-4)]GlcNAc(b1-2)Man(a1-3)[Gal(b1-3)[Fuc(a1-4)]GlcNAc(b1-2)Man(a1-6)]Man(b1-4)GlcNAc(b1-4)GlcNAc", "outline": "as §1"}, "[13]": {"target": "Gal(b1-4)GlcNAc(b1-3)Gal(b1-3)GlcNAc", "outline": "as §1"}, "Gal3S4S(b1-4)GlcNAc": {"target": "Gal3S4S(b1-4)GlcNAc", "outline": "as §1"}, "GalNAc(b1-4)GlcNAc": {"target": "GalNAc(b1-4)GlcNAc", "outline": "as §1"}, "[14]": {"target": "GlcNAc(a1-4)Gal(b1-3)GlcNAc", "outline": "as §1"}, "[15]": {"target": "GlcNAc(a1-4)Gal(b1-4)GalNAc", "outline": "as §1"}, "[16]": {"target": "GlcNAc(a1-4)Gal(b1-4)GlcNAc(b1-3)Gal(b1-4)Glc", "outline": "as §1"}, "[17]": {"target": "GlcNAc(a1-4)Gal(b1-4)GlcNAc(b1-3)Gal(b1-4)[Fuc(a1-3)]GlcNAc(b1-3)Gal(b1-4)[Fuc(a1-3)]GlcNAc", "outline": "as §1"}, "GlcNAc(b1-4)GlcNAc": {"target": "GlcNAc(b1-4)GlcNAc", "outline": "as §1"}, "[18]": {"target": "Man(a1-2)Man(a1-2)Man(a1-6)[Man(a1-3)]Man", "outline": "as §1"}, "[19]": {"target": "Man(a1-2)Man(a1-3)[Man(a1-2)Man(a1-6)]Man", "outline": "as §1"}, "[20]": {"target": "Man(a1-2)Man(a1-3)[Man(a1-2)Man(a1-6)]Man(a1-6)[Man(a1-2)Man(a1-2)Man(a1-3)]Man", "outline": "as §1"}, "[21]": {"target": "Neu5Ac(a2-3)Gal(b1-4)GlcNAc(b1-2)Man(a1-3)[Neu5Ac(a2-6)Gal(b1-4)GlcNAc(b1-2)Man(a1-6)]Man(b1-4)GlcNAc(b1-4)GlcNAc", "outline": "as §1"}, "[22]": {"target": "Neu5Ac(a2-3)Gal(b1-4)GlcNAc(b1-6)[Neu5Ac(a2-3)Gal(b1-3)]GalNAc", "outline": "as §1"}, "[23]": {"target": "Neu5Ac(a2-3)Gal(b1-4)[Fuc(a1-3)]GlcNAc(b1-3)Gal", "outline": "as §1"}, "[24]": {"target": "Neu5Ac(a2-3)Gal(b1-4)[Fuc(a1-3)]GlcNAc(b1-3)Gal(b1-4)GlcNAc", "outline": "as §1"}, "[25]": {"target": "Neu5Ac(a2-3)GalNAc(b1-4)GlcNAc", "outline": "as §1"}, "[26]": {"target": "Neu5Ac(a2-3)[GalNAc(b1-4)]Gal(b1-4)Glc", "outline": "as §1"}, "Neu5Ac(a2-6)Gal(b1-4)Glc": {"target": "Neu5Ac(a2-6)Gal(b1-4)Glc", "outline": "as §1"}, "[27]": {"target": "Neu5Ac(a2-6)Gal(b1-4)GlcNAc(b1-2)Man(a1-3)Man(b1-4)GlcNAc(b1-4)GlcNAc", "outline": "as §1"}, "[28]": {"target": "Neu5Ac(a2-6)Gal(b1-4)GlcNAc(b1-2)Man(a1-3)[GlcNAc(b1-2)Man(a1-6)]Man(b1-4)GlcNAc(b1-4)GlcNAc", "outline": "as §1"}}, "note": "This excerpt belongs to a sample that is enriched for the strongest signals."}
{"binder": "B1", "values": [{"measurement": "glycan array binding signal (z-score)", "setting": "[1]", "result": 1.26}, {"measurement": "glycan array binding signal (z-score)", "setting": "[2]", "result": 3.21}, {"measurement": "glycan array binding signal (z-score)", "setting": "[3]", "result": 0.117}, {"measurement": "glycan array binding signal (z-score)", "setting": "[4]", "result": -0.324}, {"measurement": "glycan array binding signal (z-score)", "setting": "[5]", "result": -0.637}, {"measurement": "glycan array binding signal (z-score)", "setting": "[6]", "result": 0.81}, {"measurement": "glycan array binding signal (z-score)", "setting": "[7]", "result": -0.508}, {"measurement": "glycan array binding signal (z-score)", "setting": "[8]", "result": 6.67}, {"measurement": "glycan array binding signal (z-score)", "setting": "[9]", "result": 0.282}, {"measurement": "glycan array binding signal (z-score)", "setting": "[10]", "result": -0.835}, {"measurement": "glycan array binding signal (z-score)", "setting": "[11]", "result": 0.255}, {"measurement": "glycan array binding signal (z-score)", "setting": "[12]", "result": 5.64}, {"measurement": "glycan array binding signal (z-score)", "setting": "[13]", "result": -0.249}, {"measurement": "glycan array binding signal (z-score)", "setting": "Gal3S4S(b1-4)GlcNAc", "result": -0.032}, {"measurement": "glycan array binding signal (z-score)", "setting": "GalNAc(b1-4)GlcNAc", "result": -0.284}, {"measurement": "glycan array binding signal (z-score)", "setting": "[14]", "result": 1.66}, {"measurement": "glycan array binding signal (z-score)", "setting": "[15]", "result": 6.59}, {"measurement": "glycan array binding signal (z-score)", "setting": "[16]", "result": 1.04}, {"measurement": "glycan array binding signal (z-score)", "setting": "[17]", "result": 10.4}, {"measurement": "glycan array binding signal (z-score)", "setting": "GlcNAc(b1-4)GlcNAc", "result": -0.129}, {"measurement": "glycan array binding signal (z-score)", "setting": "[18]", "result": -0.323}, {"measurement": "glycan array binding signal (z-score)", "setting": "[19]", "result": -0.496}, {"measurement": "glycan array binding signal (z-score)", "setting": "[20]", "result": -0.552}, {"measurement": "glycan array binding signal (z-score)", "setting": "[21]", "result": -0.501}, {"measurement": "glycan array binding signal (z-score)", "setting": "[22]", "result": -0.664}, {"measurement": "glycan array binding signal (z-score)", "setting": "[23]", "result": -0.587}, {"measurement": "glycan array binding signal (z-score)", "setting": "[24]", "result": 3.79}, {"measurement": "glycan array binding signal (z-score)", "setting": "[25]", "result": 0.369}, {"measurement": "glycan array binding signal (z-score)", "setting": "[26]", "result": -0.339}, {"measurement": "glycan array binding signal (z-score)", "setting": "Neu5Ac(a2-6)Gal(b1-4)Glc", "result": 0.038}, {"measurement": "glycan array binding signal (z-score)", "setting": "[27]", "result": -0.201}, {"measurement": "glycan array binding signal (z-score)", "setting": "[28]", "result": -0.609}]}
